KCNH2 3.1 block = inhibitors of human KCNH2 3.1 potassium channel isoform; U2OS KCNH2 3.1, thallium flux FluxOr; stronger effect = lower value; activity change, % (tested at about 1.8 µM); 340,000 compounds, 0.95% hits; AID 720553;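 active means maximum activity change below -70%; inconclusive means maximum activity change from -70% to -50%; inactive means maximum activity change above -50%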;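 further: thallium influx rate constant from kinetic fluorescence after stimulation buffer; on the % scale 0 is the no-effect control and ±100 the full control effect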
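Virally transduced U2OS (3.1 isoform, 4 h infection in dark at RT) → overnight 37 C → FluxOr + Red40 in HBSS/HEPES, 45 min → stimulation buffer, 2 min kinetic read → rate constant vs DMSO controls.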
KCNH2 WT inh = inhibitors of human wildtype KCNH2 potassium channel | U2OS, BacMam KCNH2, thallium flux FluxOr; stronger effect = lower value | Q12809 | activity change, % at 1.84 µM | 340,000 compounds, 0.37% hits;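 active means maximum activity change below -70%; inconclusive means maximum activity change between -70% and -50%; inactive means maximum activity change above -50%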; further: on the % scale 0 is the no-effect control and ±100 the full control effect
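U2OS cells were transduced with wild-type KCNH2 virus (2.03 x 10^8 / mL) for 4 h at room temperature, then cultured overnight at 37 C. Thallium flux was read with FluxOr dye. Rate constants were normalized to DMSO controls.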
IDH1 R132H inh = blocks human mutant IDH1 R132H enzyme | 390,000 compounds, 0.093% hits | O75874 | Potency, µM (highest dose often 76.6 µM), without a hit: at the top dose activity change, negative = inhibition, actives largely listed as inhibitors | AID 602179 | IDH1-R132H enzyme, NADPH consumption, diaphorase/resazurin fluorescence; further: potency means the concentration at half of the fitted maximal effect; on the % scale 0 is the no-effect control and ±100 the full control effect; nearly all actives have a fitted effect of over 65% in size
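IDH1-R132H (0.5 ug/mL) preincubated 30 min with compound, then NADPH (0.016 mM) and alpha-KG (2 mM) added; 80 min at RT, pH 7.5. Remaining NADPH coupled via diaphorase/resazurin to fluorescence (540/590 nm); concentration-response curves normalized to no-enzyme control.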
S-ASM inh = blocks human secretory acid sphingomyelinase; P17405; placental ASM, HMU-PC fluorogenic substrate, 60 min; Potency, µM (titrated, usually from 57.5 µM), without a hit: at the top dose activity change, negative = inhibition, hits mostly inhibitors; 340,000 compounds, 0.006% hits; AID 504937; further: potency means the concentration at half of the fitted maximal effect
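Steps: dispense placental human ASM, pin compound, wait 10 min at room temperature, add HMU-PC0 substrate at 9 uM final, incubate 60 min at 37 °C, add stop solution raising pH to 10, read fluorescence.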
Anesthetic bind = binds horse apoferritin like a general anesthetic | P02791 | apoferritin/1-aminoanthracene competitive binding, fluorescence | Potency, µM (highest dose often 77.5 µM), for inactives: at the top dose activity change, negative = displacement, hits mostly inhibitors | 350,000 compounds, 0.074% hits | AID 485281; further: potency means the concentration at half of the fitted maximal effect; on the % scale 0 is the no-effect control and ±100 the full control effect; nearly all actives have a fitted effect of over 20% in size
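Horse-spleen apoferritin (10 uM) was mixed with 50% saturated 1-aminoanthracene in PBS, exposed to compounds for 10 min at room temperature, and read for fluorescence (ex 380 nm, em 535 nm). Competitive displacement was fitted with a four-parameter Hill equation.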
Starred values were filed as active, the others as inactive; i = inactive; u = inconclusive; x = no result given; [ ] = remark or other dose. Shown are actives, neighbours in structure and some others; about 1.2% of the full set was active somewhere. Unless noted, the call rests on the fitted dose curve; in most records, active means well fitted inhibition curve with a large enough effect; inconclusive means small, poorly fitted or top-dose-only effect; inactive means no such curve, though single readings can be large or run the other way.

SMILES | KCNH2 3.1 block | KCNH2 WT inh | IDH1 R132H inh | S-ASM inh | Anesthetic bind
CCN(CC)CCn1c(SCC(=O)Nc2ccc3c(c2)CCC3)nc2ccccc2c1=O | -87* | -9 | 3% | -4% | x
COc1ccc(CCNC(=O)c2cccs2)cc1OC | -21 | 2 | 0% | 3% | -6%
COc1ccccc1S(=O)(=O)Nc1ccc(S(=O)(=O)Nc2nccs2)cc1 | 2 | -4 | -12% | 1% | x
CC1CCN(CCCC(=O)c2ccc(F)cc2)CC1 | x | x | x | x | -4%
COC(=O)[C@@H]1CCCN1C(=O)[C@@H](C)CO | x | x | x | x | 4%[15.3 µM]
Cc1ccc(N(Cc2ccccc2)C(=O)c2ccc(F)c(S(=O)(=O)N3CCOCC3)c2)cc1 | -93* | -12 | 6% | 2% | x
c1cc(C2CCCCC2)ccc1Oc1nc(N2CCOCC2)nc(N2CCOCC2)n1 | -71* | 3 | 6% | 3% | -4%
CC1CC(C)CN(CC(=O)Nc2ccc3c(c2)OCCO3)C1 (centres undefined) | -139* | -113* | 1% | -1% | -9%
CC(C)(C)n1cnc2cc(NCc3ccc(Br)cc3)ccc21 | -96* | 23 | 4% | -5% | -15%
O=[N+]([O-])c1ccc(NCCNCCOc2nonc2-c2ccccc2)c([N+](=O)[O-])c1 | -93* | -46 | 2% | -13% | u
CCCC(=O)Nc1cc(C(=O)O)ccc1Sc1ccccc1 | 19 | 5 | -4% | 4% | -6%
CCC(Sc1nc(C)cc(C)n1)C(=O)Nc1cc(C)on1 (centres undefined) | -1 | i | 11% | 2% | -4%
COC(=O)c1cc(S(=O)(=O)NCc2cccs2)c[nH]1 | 3 | -244* | 9% | 3% | -22%
CSc1ccc(S(=O)(=O)NCc2ccc(C)cc2)cc1 | -78* | 41 | 10% | -5% | -22%
CCN1C(=O)/C(=C/C=C2\N(CC)c3cc(S(=O)(=O)N(C)C)ccc3N2c2ccccc2)SC1=S | -8 | -42 | 52µM* | -24% | -6%
CCOC(=O)c1c(C)[nH]c(C)c1C(=O)COC(=O)c1nn(CC)c(=O)c2ccccc12 | -5 | -102* | 7% | x | x
O=C(c1ccoc1)N1CCCC(CO)(CCCc2ccccc2)C1 (centres undefined) | -155* | -16 | -13% | -2% | -5%
Cc1cccc(N2C(=O)C(O)=C(C(=O)c3cccs3)C2c2ccc(F)cc2)n1 (centres undefined) | -21 | -227* | 1% | 7% | -14%
CC(C)(C)NC1=NCCNC(c2ccccc2)=C1 | -2 | -88* | -7% | x | x
Cc1cccc(C(=O)NCCNC(=O)c2cccc(C)c2)c1 | x | -264* | 4% | 1% | -1%
CCCC(CC)Sc1nc2c([nH]1)c(=S)n(C)c(=O)n2C (centres undefined) | -14 | -92* | 3% | -11% | x
O=c1oc2cc(O)ccc2cc1-c1nc2c(s1)CCc1ccccc1-2 | -32 | -157* | 8% | i | 149%
C[C@H](CO)N1C[C@H](C)[C@@H](CN(C)CC2CCCCC2)Oc2c(NS(=O)(=O)c3ccccc3)cccc2C1=O | 19 | 4 | 1% | -3% | x
Cc1cc(C)c(S(=O)(=O)N2CCCc3ccccc32)c(C)c1 | -95* | -7 | 14% | -3% | -1%
COCCNC(=O)COc1ncnc2scc(-c3ccc(F)cc3)c12 | -112* | -16 | 0% | 1% | -7%
SMILES | KCNH2 3.1 block | KCNH2 WT inh | IDH1 R132H inh | S-ASM inh | Anesthetic bind
Cc1cc(NC(=O)CN(C)S(=O)(=O)c2ccc3c(c2)CCC(=O)N3)ccc1Br | x | x | 16% | x | 5%
OC(CN1CCN(c2ncc(C(F)(F)F)cc2Cl)CC1)c1ccccc1 (centres undefined) | u | -4 | -1% | 0% | -12%
CCCCOc1ccc(Cn2c(=O)sc3ccccc32)cc1OC | x | x | 24% | x | 66%
O=C(CCC1CCN(C(=O)c2cc(C(F)(F)F)ccc2Cl)CC1)NC1CC1 | -115* | 5 | -2% | 2% | 7%
CCCC(=O)Nc1ccc(Nc2ccccc2)cc1 | -5 | -71* | -8% | 6% | u
CC[C@]12CCCN3CCc4c(n(c5ccccc45)[C@@](O)(C(=O)OC)C1)[C@@H]32 | -103* | -15 | -3% | 0% | x
COc1cc(C(=O)Nc2ccc3c(c2)C(=O)c2ccccc2C3=O)cc(OC)c1OC | -8 | 1 | 3% | x | -11%
COc1ccc(NC(=O)NCCCN2CCCC2=O)cc1 | 36 | -2 | -13% | -2% | 35%
Cn1c(SCC(=O)Nc2cccc(F)c2)nnc1-c1cccnc1 | 4 | 2 | -2% | -6% | -1%
OCC1(Cc2ccccc2)CCCN(Cc2ccc(-c3ccco3)cc2)C1 (centres undefined) | -26 | -4 | -7% | -1% | -10%
NC(=O)c1ccccc1NC(=O)CSc1nc2ccccc2c(=O)[nH]1 | -4 | -8 | 1% | 1% | -1%
O=[N+]([O-])c1ccc(N/N=C\c2cccnc2)nc1 | -95* | x | -3% | 7% | -2%
OCC1(CCOc2ccccc2)CCN(Cc2cc(Cl)ccc2O)CC1 | 4 | 5 | 4% | 1% | u
COc1cc(CN2CCC(CO)(CCOc3ccccc3)CC2)cc(OC)c1OC | 6 | x | -3% | 4% | -6%
CCOC(=O)OCC1OC(c2ccccc2)C=CC1Oc1ccc2oc(=O)cc(C)c2c1 (centres undefined) | x | x | x | x | 6%[15.3 µM]
CC(=O)Nc1ccc(Nc2c3c4c(cccc4n(C)c2=O)C(=O)c2ccccc2-3)cc1 | -13 | -15 | 5% | -20% | -2%
CCOC(=O)c1c(NC(=O)CSc2nnnn2-c2ccccc2OCC)sc2c1CC(C)(C)NC2(C)C | -81* | -19 | 2% | -5% | x
COc1ccc(CN(Cc2ccco2)c2cnc(S(C)(=O)=O)nc2C(=O)Nc2ccc(F)cc2)cc1 | x | x | -6% | x | 0%
CC(C)CNS(=O)(=O)c1ccc(CCC(=O)N2CCC(C(N)=O)CC2)cc1 | -113* | 4 | 0% | 0% | 8%
CC(C)Oc1ccc(CN2CCC(n3nccc3NC(=O)CCc3ccccc3)CC2)cc1 | -106* | -32 | 6% | 3% | -10%
COc1ccc(CNC(=O)C2(CC3CC(c4ccccc4)=NO3)CCN(C(=O)OC(C)(C)C)CC2)cc1 (centres undefined) | 5 | 2 | -4% | -10% | x
O=c1c2sc3ccccc3c2n(Cc2ccccc2F)c(=O)n1CCc1ccccc1 | x | x | 0% | x | -4%

Source: PubChem BioAssay (National Center for Advancing Translational Sciences (NCATS))
